Reference: PubChem BioAssay AID2125 (NMMLSC, 2009)
Unmarked numbers belong to inactive results.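 How the source made its calls: active means combined score above 50, rising as EC50 falls below 10 µM and growth at top dose drops; inactive means the rest.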 Peptide text beside a SMILES is read from it. * marks the point of attachment. Cbz = O=C(OCc1ccccc1)*

Test system: YE3961
Test: growth inhibition of S. cerevisiae strain panel, profiling panel, 26S proteasome disassembly project, secondary panel, OD600 (AID 2125)
Conditions: growth OD600, 6-8 h, at 100 µM, stronger effect = lower value

Row | SMILES | percent response (growth) [%]
1 | CC(C)C[C@@H](C=O)NC(=O)[C@H](CC(C)C)NC(=O)[C@H](CC(C)C)NC(=O)OCc1ccccc1 (Cbz-Leu-Leu-Leu-aldehyde) | 59
2 | CC(=O)N1C(=O)C(=C2C=C(C)OC(C)=C2)c2ccccc21 | 78.5
